Compound activity deposited in PubChem by several laboratories.
Only some compounds are listed: those with a hit (about 2.9% of all), similar ones and a draw of the others.
Granule exo inh = LAMP-1 surface exposure blockers, TALL-104 cells – cell-based, flow cytometry, MLPCN library, primary screen. TALL-104 LAMP-1 surface exposure; cells stimulated with thapsigargin and PMA. inhibition, % at 10 µM. hit rate 0.66% among 360,000. AID 651702, 2012;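 active means inhibition above about 55%, limit read from the data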
NadD block = inhibitors of S. aureus NadD, primary screen, biochemical, colorimetric, uHTS | purified NadD enzyme, colorimetric absorbance read-out | inhibition, % at 20 µM | hit rate 0.78% among 360,000; in the data active means inhibition above about 26%
B2AR ag = beta2AR agonists driving receptor internalization, primary screen, cell-based, FAP fluorogen, flow cytometry. Am2.2-beta2AR cells. Beta-2 adrenergic receptor (Homo sapiens), P07550. response, % (concentration not given with the values). hit rate 0.43% among 340,000;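 active means response above a set limit, near 3 SD of response in nonfluorescent compounds, cut at about 42% in these data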
PP1 counter = PP1-alpha phosphatase inhibitors, primary screen, counter-screen for PP5 inhibitor project, biochemical, fluorescence, OMFP substrate, single point; Serine/threonine-protein phosphatase PP1-alpha catalytic subunit (Homo sapiens), P62136; purified PP1alpha; inhibition, % at 6.7 µM; hit rate 0.9% among 320,000;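 active means inhibition above the mean inhibition of all tested compounds plus 3 SD, computed separately for each screening campaign, cut at about 15% in these data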
GRK2 aptamer HTS = compounds blocking aptamer binding on GRK2 – biochemical, human GRK2, bead flow cytometry, HTS, primary screen; Beta-adrenergic receptor kinase 1 (Homo sapiens), P25098; FAM-aptamer displacement from GRK2; inhibition of aptamer binding, % at 10 µM; hit rate 0.59% among 330,000;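 active means inhibition of aptamer binding above 40%, roughly 3 SD of noise, on plates passing a quality check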;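 further: median bead fluorescence of bound FAM aptamer so fluorescent compounds give negative values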
PP1 inh confirm = PP1 phosphatase inhibitors, confirmation, biochemical, fluorescence, OMFP substrate, triplicate. purified PP1alpha. inhibition, % at 6.7 µM. hit rate 52% among 1,900. shares compounds with PP1 counter;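 active means mean PP1 inhibition above a set limit taken from the earlier primary screen, cut at about 15% in these data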
PP5 inh counter = PP5 phosphatase inhibition by PP1 hits, confirmation, counter-screen for PP1 inhibitor project, biochemical, fluorescence, triplicate; shares compounds with PP1 counter; purified PP5c, OMFP fluorescence; inhibition, % at 6.7 µM; hit rate 4% among 1,900;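 active means mean PP5 inhibition over triplicate wells above about 9.5% taken from the earlier PP1 screen, limit read from the data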
Target sequence (P53041 whole entry, looked up): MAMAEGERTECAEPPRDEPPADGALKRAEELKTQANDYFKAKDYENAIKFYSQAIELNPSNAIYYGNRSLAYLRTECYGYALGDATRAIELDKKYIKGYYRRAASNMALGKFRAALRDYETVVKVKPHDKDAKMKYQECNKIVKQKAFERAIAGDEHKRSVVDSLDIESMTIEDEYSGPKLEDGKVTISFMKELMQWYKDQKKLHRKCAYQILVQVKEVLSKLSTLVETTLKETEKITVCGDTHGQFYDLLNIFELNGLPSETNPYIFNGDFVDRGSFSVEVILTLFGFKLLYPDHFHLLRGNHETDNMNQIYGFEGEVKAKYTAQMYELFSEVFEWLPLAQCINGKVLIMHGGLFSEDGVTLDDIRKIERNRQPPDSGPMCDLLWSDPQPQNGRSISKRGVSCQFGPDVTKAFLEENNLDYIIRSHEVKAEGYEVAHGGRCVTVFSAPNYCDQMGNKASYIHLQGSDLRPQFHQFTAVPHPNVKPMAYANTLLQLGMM
* = called active by the depositor.

How did CCCOc1ccc(C2C3=C(Nc4nc(N)[nH]c(=O)c42)c2ccccc2C3=O)cc1 (configuration not stated) do in these assays?
Granule exo inh: 0; NadD block: 19; B2AR ag: -1; PP1 counter: 19*; GRK2 aptamer HTS: 14; PP1 inh confirm: 17*; PP5 inh counter: 3

Results for O=C(CSc1nnc(CNC(=O)c2ccco2)o1)Nc1ccccc1F ?
Granule exo inh: -3; NadD block: -3; B2AR ag: -2; PP1 counter: -3; GRK2 aptamer HTS: 0

How did COC(=O)C1=COC(C)C2CN3CCc4c([nH]c5ccccc45)C3CC12 (configuration not stated) do in these assays?
Granule exo inh: -1; NadD block: 8; B2AR ag: -17; PP1 counter: 20*; GRK2 aptamer HTS: 2; PP1 inh confirm: -3; PP5 inh counter: 18*

What do the screens show for `CCOC(=O)c1c(CSC(=N)N)n(-c2ccc(C)cc2)c2cc(Br)c(OC(C)=O)cc12`?
Granule exo inh: 19; NadD block: 13; B2AR ag: 45*; PP1 counter: 20*; GRK2 aptamer HTS: 1; PP1 inh confirm: -3; PP5 inh counter: -2

Results for Cc1cccc(OCCn2c(NC(=O)c3ccco3)nc3ccccc32)c1 ?
Granule exo inh: 50; NadD block: -4; B2AR ag: -13; PP1 counter: 20*; GRK2 aptamer HTS: 0; PP1 inh confirm: 3; PP5 inh counter: 7

Results for CCOC(=O)N1CCN(Cc2nc(N)nc(Nc3ccc(Oc4ccccc4)cc3)n2)CC1 ?
Granule exo inh: 16; NadD block: 13; B2AR ag: 12; PP1 counter: 23*; GRK2 aptamer HTS: 0; PP1 inh confirm: 4; PP5 inh counter: -1

What do the screens show for `CC(C)(C)c1cc(NC(=O)C2(C)CCN2C(=O)C2(c3ccccc3)CCCC2)no1` (configuration not stated)?
Granule exo inh: 15; NadD block: 0

What do the screens show for `C/C(=N\NC(=O)C(c1ccccc1)c1ccccc1)c1ccc(O)cc1`?
Granule exo inh: 2; NadD block: 0; B2AR ag: -16; PP1 counter: -2; GRK2 aptamer HTS: 1

How did CCCCN(C)S(=O)(=O)c1ccc(C(=O)Nc2nnc(CSC)o2)cc1 do in these assays?
Granule exo inh: 3; NadD block: 8; B2AR ag: 3; PP1 counter: 24*; GRK2 aptamer HTS: 3; PP1 inh confirm: 23*; PP5 inh counter: -2

How did CCCOC1CCCN(C(=O)CCc2nnc(-c3ccc4c(c3)OCO4)o2)C1 (configuration not stated) do in these assays?
Granule exo inh: -1; NadD block: -4; B2AR ag: -12; PP1 counter: -4; GRK2 aptamer HTS: 8

What do the screens show for `C#CCOCCOCCOCCNc1nc(N2CCN(C(=O)CCCCCCCCCCNC(=O)[C@@H](CCSC)n3cc(CCO)nn3)CC2)nc(N2CCN(C(=O)CCCCCCCCCCNC(=O)[C@H]([C@@H](C)CC)n3cc(CCCCCN)nn3)CC2)n1`?
PP1 counter: 60*; GRK2 aptamer HTS: 0; PP1 inh confirm: 53*; PP5 inh counter: 3

Results for CC(C)C[C@H](NC(=O)N1CCn2c1nc1ccccc12)C(=O)N[C@H](Cc1ccccc1)C(=O)O ?
Granule exo inh: -1; NadD block: 3; B2AR ag: -9; PP1 counter: 6; GRK2 aptamer HTS: 0

What do the screens show for `CCOC(=O)c1sc(N2C(=O)C(O)=C(C(=O)c3ccc(C)o3)C2c2cccc([N+](=O)[O-])c2)nc1C` (configuration not stated)?
Granule exo inh: 4; NadD block: 14; B2AR ag: 6; PP1 counter: 35*; GRK2 aptamer HTS: 2; PP1 inh confirm: 21*; PP5 inh counter: -2

Results for CCOC(=O)[C@]12CCCC=C1N(Cc1ccccc1)C(=O)[C@H](CC(=O)N1CCCCCC1)C2 ?
Granule exo inh: -2

Results for COC(=O)c1ccc(NC(=O)Cn2nc(C)cc2C)cc1 ?
Granule exo inh: -2; NadD block: -6; B2AR ag: -3; PP1 counter: -1; GRK2 aptamer HTS: 3

Results for CCCCCCCCN1C(=O)[C@H](CC(=O)NCCCOCCCC)C[C@@]2(C(=O)OC)CCCCC=C12 ?
Granule exo inh: 18; NadD block: -5

How did COc1cccc(C(C)(O)c2nc(-c3ccccc3C)cs2)c1 (configuration not stated) do in these assays?
Granule exo inh: -2; NadD block: -1

How did Cc1ccccc1Nc1nnc(SCC(=O)NC(=O)NCc2ccco2)s1 do in these assays?
Granule exo inh: 1; NadD block: 25; B2AR ag: 3; PP1 counter: 26*; GRK2 aptamer HTS: 2; PP1 inh confirm: 7; PP5 inh counter: -3

How did COc1ccc(C(=O)/C=C/Nc2cccc(C)n2)cc1OC do in these assays?
Granule exo inh: -8; NadD block: 0; B2AR ag: -10; PP1 counter: 35*; GRK2 aptamer HTS: 0; PP1 inh confirm: 1; PP5 inh counter: -3

Results for CC(=NO)C1(C)CC=CCC1CO (configuration not stated) ?
Granule exo inh: -2; NadD block: -5

How did Cc1ccc(S(=O)(=O)N2CCN(C(=O)CN3C(=O)c4ccccc4C3=O)CC2)c(C)c1 do in these assays?
Granule exo inh: 4; NadD block: -3; B2AR ag: -7; PP1 counter: -2; GRK2 aptamer HTS: 3

Results for CC(C)CC(=O)Nc1ccc(C(=O)Cn2nc(C(=O)O)c3ccccc3c2=O)cc1 ?
Granule exo inh: 2; NadD block: 4; B2AR ag: 10; PP1 counter: 20*; GRK2 aptamer HTS: 0; PP1 inh confirm: 23*; PP5 inh counter: 0

What do the screens show for `COc1ccc(NC(=O)CN2C(=O)NC(C)(C3CC3)C2=O)cc1S(=O)(=O)N1CCCCC1` (configuration not stated)?
Granule exo inh: -1; NadD block: -1; B2AR ag: 1; PP1 counter: -3; GRK2 aptamer HTS: 0
